Screening data (PubChem)
D1 allo mod = D1 CRE-luciferase signal change, two-sided – cell-based, HEK293 D1, dopamine EC30, D1 allosteric modulator project, primary screen | D(1A) dopamine receptor (Homo sapiens), P21728 | dopamine EC30 potentiation; actives deviate in either direction | B-score at 10 µM | 58,000 tested, 5.9% active;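 active = luminescence count or its row- and column-corrected plate score outside the 99.7% band of the plate's sample wells, on either side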
CYP2C19 act = human CYP2C19 activators, primary screen, biochemical, luminescence. Cytochrome P450 2C19 (Homo sapiens), P33261. recombinant CYP2C19, luciferin-H EGE luminescence; active compounds read high; 0 = fully inhibited enzyme, 1 = untreated enzyme. activation factor at 5 µM. 96,000 tested, under 10 active. AID 1025, 2008;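 active = activation factor of at least 2 at 5 µM in the primary screen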
CYP2C19 inhib = blockers of cytochrome P450 2C19 activity – biochemical, luminescence, ADME assay, primary screen; 96,000 tested, 21% active; CYP2C19 Supersomes, luciferin-H EGE luminescence, 30 min; inhibition, % at 5 µM; P33261; AID 778, 2007;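 active = CYP2C19 inhibition above a set limit at 5 µM in the primary screen, cut at about 50% in these data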
DAT uptake mod = changed hDAT dopamine uptake under cocaine IC80, either direction, primary screen, cocaine antagonist project, cell-based, LLC-PK1 hDAT, [14C]-dopamine uptake, MLSMR; Sodium-dependent dopamine transporter (Homo sapiens), Q01959; LLC-PK1 hDAT cells, [14C]-dopamine uptake with cocaine IC80; actives deviate in either direction; B-score at 10 µM; 110,000 tested, 1.3% active;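 active = Z score or B-score, a plate-position-corrected score, falls beyond the plate's 99.7% confidence bounds, in either direction; inactive = both scores lie inside the 99.7% bounds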
CYP2C9 act = human CYP2C9 activators, primary screen, biochemical, luminescence | Cytochrome P450 2C9 (Homo sapiens), P11712 | recombinant CYP2C9, luciferin-H conversion; active compounds read high; factor 1 = untreated enzyme, 0 = blocked | activation factor at 5 µM | 96,000 tested, 1.4% active;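 active = activation factor of 2 or more for CYP2C9 at a 5 µM dose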
Target sequence (P11712 whole entry, looked up): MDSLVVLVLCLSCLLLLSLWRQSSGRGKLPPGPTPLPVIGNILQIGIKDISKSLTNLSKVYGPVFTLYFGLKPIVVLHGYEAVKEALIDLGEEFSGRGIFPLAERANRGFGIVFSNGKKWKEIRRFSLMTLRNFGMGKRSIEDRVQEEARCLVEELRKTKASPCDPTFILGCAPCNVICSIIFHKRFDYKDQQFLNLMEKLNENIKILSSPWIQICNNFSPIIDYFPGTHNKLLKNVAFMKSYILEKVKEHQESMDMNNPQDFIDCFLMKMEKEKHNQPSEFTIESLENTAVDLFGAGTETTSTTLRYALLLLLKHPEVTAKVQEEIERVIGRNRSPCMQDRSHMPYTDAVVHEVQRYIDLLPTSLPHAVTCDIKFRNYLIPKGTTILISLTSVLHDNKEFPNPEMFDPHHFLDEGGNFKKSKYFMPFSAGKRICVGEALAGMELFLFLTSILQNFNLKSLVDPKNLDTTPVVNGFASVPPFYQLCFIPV
CYP2C9 inh = blockers of cytochrome P450 2C9 activity – biochemical, luminescence, ADME assay, primary screen. CYP2C9 Supersomes, luciferin-H conversion. inhibition, % at 5 µM. 96,000 tested, 20% active;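 active = blocking of liver enzyme CYP2C9 beyond about 50% at 5 µM, limit read from the data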
A number is an active result; n = inactive; x = not tested or not shown. In the library only some 28% were active in any assay of this set; here they are far more common.

SMILES	D1 allo mod	CYP2C19 act	CYP2C19 inhib	DAT uptake mod	CYP2C9 act	CYP2C9 inh
C=CCN1N=C(c2ccc(Cl)s2)CSC1=O	x	n	72	n	n	n
CN1CCN(CC(=O)N2c3ccccc3C(C)(c3ccccc3)CC2(C)C)CC1 (stereo not given)	n	n	n	n	n	n
O=C(Nc1cnn(Cc2ccc(Cl)cc2Cl)c1)c1cc(-c2cccs2)on1	n	n	n	n	n	n
CCOC(=O)N1CCC(Nc2nc3ccccc3n3nnnc23)CC1	n	n	n	x	n	51
O=C1CC(c2ccccc2)=Nc2ccccc2N1	x	n	n	n	n	n
CC(C)CCNC(=O)C1CC(c2ccccc2[N+](=O)[O-])=NO1 (stereo not given)	x	x	x	n	x	x
O=C(CSc1c[nH]c2ccccc12)NCc1ccc2c(c1)OCO2	x	n	100	n	n	96
O=C(Cc1ccc(Cl)cc1)Nc1ccc(N2CCN(C(=O)c3ccco3)CC2)c(Cl)c1	n	n	92.2	n	n	96.8
CNc1nc(-c2ccccc2)nnc1C(F)(F)F	x	n	n	n	4.1	n
O=C(NCCc1csc(-c2cccnc2)n1)c1ccc(Br)o1	x	n	52	n	n	n
Cc1ccc(C(=O)NCCCN2CCOCC2)o1	x	x	x	n	x	x
CCC(C)(C)NC(=O)C(c1cccn1C)N(C(=O)Cn1nnc2ccccc21)c1ccc(F)cc1 (stereo not given)	n	n	n	n	n	n
CCCNC(=S)N1CCC(NC(=O)C2CCCCC2)CC1	x	n	n	n	n	n
COc1ccc(/C=N/Nc2nc(Nc3ccccc3)nc(N3CCCCC3)n2)cc1OC	x	n	71	n	n	n
COC(=O)c1cnn(C(=O)c2cc(OC)ccc2Br)c1N	x	n	n	n	2	n
O=C(CSc1nc(-c2ccccc2)cc(=O)[nH]1)Nc1ccccn1	n	n	n	n	n	n
O=C(CSCc1ccccc1)Nc1ccc2c(c1)OCO2	n	x	x	n	x	x
CC(C)c1ccc(CNCc2ccccc2)cc1	x	n	75.2	n	n	n
COc1ccccc1CNC(=O)CC(NS(=O)(=O)c1ccc(C)cc1)c1ccco1 (stereo not given)	n	n	n	n	n	n
Cc1oc(-c2ccccc2F)nc1CS(=O)(=O)CC(=O)NCCN(C)C1CCCCC1	n	n	n	x	n	n
Cc1occc1C(=O)Nc1sc2c(c1C(N)=O)CCC(C(C)(C)C)C2 (stereo not given)	x	n	n	n	n	58.5
O=C(Nc1sc2c(c1C(=O)O)CCC2)c1ccco1	x	n	62.3	n	n	53.2
COc1ccc2cc3c(N)c(C(=O)N4CCCC4)sc3nc2c1	n	n	n	n	n	n
COC(=O)[C@@H]1C[C@H]1[C@@H](NC(=O)c1ccccc1)c1ccccc1	x	x	x	n	x	x
C=CCN1CCN(C(c2ccc(OC)c(OC)c2)c2nnnn2C(C)(C)C)CC1 (stereo not given)	n	n	n	n	n	n
SMILES	D1 allo mod	CYP2C19 act	CYP2C19 inhib	DAT uptake mod	CYP2C9 act	CYP2C9 inh
O=C(CCCN1C(=O)c2cccc3cccc(c23)C1=O)N1CCc2ccccc2C1	x	n	52	n	4	n
CC(C)(OC1OC(CO)C(O)C(O)C1O)[C@H]1Oc2ccc3ccc(=O)oc3c2[C@H]1O (stereo not given in full)	x	x	x	n	x	x
Nc1ncnc2c1ncn2CCN1CCOCC1	n	n	90	n	n	n
C=CCc1c(C)nc(SCc2nc3ccccc3c(=O)[nH]2)[nH]c1=O	n	n	n	n	n	67
COc1ccc2c(c1OC)C(=O)OC2CC(=O)c1ccc(O)c(O)c1 (stereo not given)	x	n	50.6	n	n	n
Cc1ccc(-n2nc(C)c3c2OC(N)=C(C#N)C3c2ccc(C)o2)cc1 (stereo not given)	x	x	x	n	x	x
CC(=O)CCc1c(C)c2cc(C)ccc2[nH]c1=O	n	n	n	n	n	n
Cc1c(Cl)cccc1NC(=O)CCC(=O)NNC(=O)c1ccccc1Cl	x	n	n	n	n	n
CCn1c(CC(=O)Nc2cccc(OC)c2)nnc1SCC(=O)N1CCN(c2ccccc2)CC1	n	n	n	n	n	59
C[N+](C)(C)CCOP(=O)(O)OP(=O)([O-])OC[C@H]1O[C@@H](n2ccc(N)nc2=O)[C@H](O)[C@@H]1O	x	x	x	n	x	x
O=C(CN1CCCc2ccccc21)NC(=O)NCc1ccco1	n	n	69	n	n	n
Cc1ccc(C2C(C#N)=C(N)N(c3ncn[nH]3)C3=C2C(=O)CC(C)(C)C3)cc1 (stereo not given)	x	n	n	n	n	64.9
COc1cc(C2CC(=O)c3c([nH]c(C(=O)OCCOC(C)C)c3C)C2)cc(OC)c1OC (stereo not given)	n	n	n	n	n	79
O=C(CCCn1c(=S)[nH]c2ccc(Br)cc2c1=O)NCC1CCCO1 (stereo not given)	x	n	n	n	n	n
CC(=O)N1CCN(c2nc(-c3ccco3)c3c(c2C#N)CC(C)(C)SC3)CC1	x	n	n	n	n	78
COc1cc(C)c(Cl)cc1S(=O)(=O)NCCN1CCOCC1	x	n	83	n	n	n
O=C1c2c(O)cc(O)cc2O[C@@]12c1c(cc(O)c3c1O[C@H](c1ccc(O)cc1)[C@@H](O)C3)O[C@@H]2c1ccc(O)cc1	x	x	x	2.16	x	x
COc1ccc(S(=O)(=O)NNC(=O)c2csc(-n3nc(C)cc3C(F)(F)F)n2)cc1	x	n	n	n	n	n
O=C(NCc1ccco1)c1cc(-c2ccncc2)nc2ccccc12	n	n	80	n	n	57
Cc1cc(N2C(=O)C3C4C=CC(C4)C3C2=O)ccc1Br (stereo not given)	n	n	73	n	n	n
O=C1c2ccccc2C(=O)N1CCCCSc1nnc(-c2ccc(OC(F)F)cc2)o1	n	n	n	n	n	n
CCCn1nnc(NC(=O)c2cc(Br)ccc2OC)n1	n	n	74	n	3.6	n
Cc1ccc(/C(O)=C2\C(=O)C(=O)N(CCCN(C)C)C2c2ccccn2)cc1 (stereo not given)	n	x	x	x	x	x
COc1c(O)cccc1[C@H](O)C1CCN(CCc2ccc(F)cc2)CC1	x	x	x	n	x	x
Cc1cc(C)c(S(=O)(=O)NCC(=O)O)cc1C	x	n	n	n	n	n
